Assay outcomes as filed in PubChem BioAssay.
TEAD-YAP inh: TEAD-YAP interaction inhibition; AID 1259422; inhibition, % at 9.12 µM; 1.4% of 640,000 active; HEK-TIYL cells, TEAD-Gal4/YAP UAS-luciferase luminescence; in the data active = inhibition above about 32%
GPR151 activ: activators of human GPR151; PathHunter beta-arrestin GPR151 cells, luminescence; activation, % at 11.2 µM; 1% of 650,000 active; AID 1508602; in the data active = activation above about 4.9%
Target sequence (Q8TDV0 whole entry, looked up): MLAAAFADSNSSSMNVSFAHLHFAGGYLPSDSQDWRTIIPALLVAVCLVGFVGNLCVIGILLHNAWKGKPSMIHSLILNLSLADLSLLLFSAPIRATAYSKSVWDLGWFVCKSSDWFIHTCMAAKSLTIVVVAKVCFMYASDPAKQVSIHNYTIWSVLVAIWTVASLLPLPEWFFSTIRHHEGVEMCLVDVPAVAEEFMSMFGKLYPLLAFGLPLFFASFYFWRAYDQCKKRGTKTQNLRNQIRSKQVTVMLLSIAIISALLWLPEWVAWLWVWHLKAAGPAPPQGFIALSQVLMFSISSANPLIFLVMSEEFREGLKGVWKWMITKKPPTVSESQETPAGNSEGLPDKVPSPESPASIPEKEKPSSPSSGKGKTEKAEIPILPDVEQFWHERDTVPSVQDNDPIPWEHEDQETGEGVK
FBW7 activator: activators of human E3 ligase FBW7; normalized activity (activation), % at 26.1 µM; 0.13% of 650,000 active; AID 1259310; AlphaScreen FBW7–phospho-cyclin E peptide binding, activator screen; in the data active = normalized activity above about 1.9%;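 also: purified mutant Fbw7 with reduced substrate affinity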
MITF primary: inhibitors of human MITF; 0.91% of 650,000 active; O75030; inhibition, % at 2.6 µM; AlphaScreen MITF homodimerization, bead proximity signal; in the data active = inhibition above about 50%
MITF inh conf: confirmation of human MITF inhibitors. AlphaScreen MITF homodimerization, biotin/His-MITF beads. shares compounds with MITF primary. 16% of 4,700 active. AID 1259372. inhibition, % at 2.6 µM;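 active = inhibition above a cutoff derived from the DMSO control wells, cut at about 28% in these data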;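 also: inhibitors lower the bead chemiluminescence by keeping MITF from dimerizing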
AS interf DR: AlphaScreen optical interference, dose response counter-screen | 6% of 480 active | AlphaScreen optical interference counterscreen, cell-free | IC50, µM | shares compounds with MITF primary; call rule not given here
AS interf ctr: counter-screen: compounds optically interfering with AlphaScreen | shares compounds with MITF primary | LysRS AlphaScreen counterscreen, signal interference, triplicate | inhibition, % at 2.6 µM | 7.6% of 4,700 active;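 active = inhibition above a cutoff derived from the DMSO control wells, cut at about 30% in these data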
A number is an active result. Compounds with a hit are over-represented: about 3.5% of the library has one in this group of screens.

Results for O=C(NCC1CCCO1)c1csc(-c2cnccn2)n1 (stereo not drawn) ?
TEAD-YAP inh: inactive; GPR151 activ: inactive; FBW7 activator: inactive; MITF primary: inactive

Results for O=C(CSc1nnc(-c2cccc(Cl)c2)o1)Nc1ccccc1 ?
TEAD-YAP inh: inactive; GPR151 activ: inactive; FBW7 activator: inactive; MITF primary: 82; MITF inh conf: inactive; AS interf ctr: inactive

Results for COc1cc(CNc2ccccc2)cc2c1OCO2 ?
TEAD-YAP inh: inactive; GPR151 activ: inactive; FBW7 activator: inactive; MITF primary: 62; MITF inh conf: inactive; AS interf ctr: inactive

Results for COc1ccc(Nc2nc(-c3cccs3)cs2)c(OC)c1 ?
TEAD-YAP inh: inactive; GPR151 activ: inactive; FBW7 activator: inactive; MITF primary: 71; MITF inh conf: inactive; AS interf ctr: inactive

What do the screens show for `CC(C)c1ccc(N(C(=O)c2ccc(Br)o2)C2C=CS(=O)(=O)C2)cc1` (stereo not drawn)?
TEAD-YAP inh: inactive; GPR151 activ: inactive; FBW7 activator: inactive; MITF primary: inactive

How did CCC(C)c1ccccc1OCCCNCCO (stereo not drawn) do in these assays?
TEAD-YAP inh: inactive; GPR151 activ: inactive; FBW7 activator: inactive; MITF primary: 59; MITF inh conf: inactive; AS interf ctr: inactive

How did C=CCOC(=O)COc1ccc2c(=O)c(Oc3ccc(OC)cc3)coc2c1 do in these assays?
TEAD-YAP inh: inactive; GPR151 activ: inactive; FBW7 activator: inactive; MITF primary: 74.8; MITF inh conf: inactive; AS interf ctr: inactive

How did O=C1C(=O)N(CCc2ccccc2)C(c2ccc(F)cc2)/C1=C(/O)c1ccccc1 (stereo not drawn) do in these assays?
TEAD-YAP inh: inactive; GPR151 activ: inactive; FBW7 activator: inactive; MITF primary: inactive

Results for O=C1C2=C(SCCS2)C(=O)N1c1ccc(Cl)cc1 ?
TEAD-YAP inh: inactive; GPR151 activ: inactive; FBW7 activator: inactive; MITF primary: inactive

Results for CCC1(C)Cc2c(sc3nn[nH]c(=O)c23)CO1 (stereo not drawn) ?
TEAD-YAP inh: inactive; GPR151 activ: inactive; FBW7 activator: inactive; MITF primary: 94; MITF inh conf: inactive; AS interf ctr: inactive

Results for COc1cc(CN2CCN(CCO)CC2)cc(Br)c1O ?
TEAD-YAP inh: inactive; GPR151 activ: inactive; FBW7 activator: inactive; MITF primary: 67.3; MITF inh conf: inactive; AS interf ctr: inactive

How did O=[N+]([O-])c1cc2c(cc1CNCCCN1CCOCC1)OCO2 do in these assays?
TEAD-YAP inh: inactive; GPR151 activ: inactive; FBW7 activator: inactive; MITF primary: 59.1; MITF inh conf: inactive; AS interf ctr: inactive

What do the screens show for `COc1cccc(NC(=O)C2C3C=CC4(O3)C2C(=O)N(CCC(C)C)C4C(=O)NC2CCCCC2)c1` (stereo not drawn)?
TEAD-YAP inh: inactive; GPR151 activ: inactive; FBW7 activator: inactive; MITF primary: inactive

What do the screens show for `CC(NC(=O)C1CCN(Cc2ccccc2)CC1)c1ccccc1` (stereo not drawn)?
TEAD-YAP inh: inactive; GPR151 activ: inactive; FBW7 activator: inactive; MITF primary: 53; MITF inh conf: inactive; AS interf ctr: inactive

Results for O=C(CSc1ccc(F)cc1)N1CC(c2nc3ccccc3[nH]2)C1 ?
TEAD-YAP inh: inactive; GPR151 activ: inactive; FBW7 activator: inactive; MITF primary: 60; MITF inh conf: inactive; AS interf ctr: inactive

How did O=C(c1ccc(I)cc1)c1coc2ccc(O)cc12 do in these assays?
TEAD-YAP inh: inactive; GPR151 activ: inactive; FBW7 activator: inactive; MITF primary: inactive

How did O=C(Nc1nc2ccccc2s1)c1ccccc1O do in these assays?
TEAD-YAP inh: inactive; GPR151 activ: inactive; FBW7 activator: inactive; MITF primary: inactive

Results for CC1CCN(C2CCN(Cc3ccc([N+](=O)[O-])cc3)CC2)CC1 ?
TEAD-YAP inh: inactive; GPR151 activ: inactive; FBW7 activator: inactive; MITF primary: 60; MITF inh conf: inactive; AS interf ctr: inactive

What do the screens show for `Cc1nnn(C23CC4CC(CC(CC(=O)Nc5ccc(F)cc5)(C4)C2)C3)n1`?
TEAD-YAP inh: inactive; GPR151 activ: inactive; FBW7 activator: inactive; MITF primary: 75.1; MITF inh conf: inactive; AS interf ctr: inactive

How did Cc1nc(C)n(-c2ccc(Nc3cc(-c4nn(-c5nccs5)cc4-c4ccccc4)ccn3)cc2)n1 do in these assays?
TEAD-YAP inh: inactive; GPR151 activ: inactive; FBW7 activator: inactive; MITF primary: inactive

Results for Nc1c(C(=O)Nc2ccc(Oc3ccccc3)cc2)nnn1Cc1ccccc1 ?
TEAD-YAP inh: inactive; GPR151 activ: inactive; FBW7 activator: inactive; MITF primary: inactive

What do the screens show for `COc1ccc(CN2CCN(Cc3cc(OC)c(OC)cc3[N+](=O)[O-])CC2)cc1OC`?
TEAD-YAP inh: inactive; GPR151 activ: inactive; FBW7 activator: inactive; MITF primary: 68; MITF inh conf: inactive; AS interf ctr: inactive

What do the screens show for `CCC(C)c1ccccc1OCCNC(C)C` (stereo not drawn)?
TEAD-YAP inh: inactive; GPR151 activ: inactive; FBW7 activator: inactive; MITF primary: 85; MITF inh conf: inactive; AS interf ctr: inactive

How did O=C(CCS(=O)(=O)c1ccc2c(c1)OCC(=O)N2)Nc1cccc(C(F)(F)F)c1 do in these assays?
TEAD-YAP inh: inactive; GPR151 activ: inactive; FBW7 activator: inactive; MITF primary: inactive

What do the screens show for `C[C@H](O)[C@H]1NC(=O)[C@H]2CN(C(=O)NCc3ccccc3)CCN2C1=O`?
TEAD-YAP inh: inactive; GPR151 activ: inactive; FBW7 activator: inactive; MITF primary: 75; MITF inh conf: 71; AS interf DR: inactive; AS interf ctr: inactive

Results for Cc1ccc(N(C(C)C(=O)NC2CCCCCC2)S(C)(=O)=O)cc1C (stereo not drawn) ?
TEAD-YAP inh: inactive; GPR151 activ: inactive; FBW7 activator: inactive; MITF primary: inactive

Results for Cc1cc(Cl)cc(Cl)c1OCCOCCNCCN ?
TEAD-YAP inh: inactive; GPR151 activ: inactive; FBW7 activator: inactive; MITF primary: 64.6; MITF inh conf: inactive; AS interf ctr: inactive

How did CNS(=O)(=O)c1ccccc1Nc1cc(Nc2ccccc2S(=O)(=O)NC)c(C(F)(F)F)cn1 do in these assays?
TEAD-YAP inh: inactive; GPR151 activ: inactive; FBW7 activator: inactive; MITF primary: inactive

How did COc1ccc(Br)cc1CN1CCN(C(=O)c2cccc(Cl)c2)CC1 do in these assays?
TEAD-YAP inh: inactive; GPR151 activ: inactive; FBW7 activator: inactive; MITF primary: 53; MITF inh conf: inactive; AS interf ctr: inactive

How did Cc1[nH]c(=O)[nH]c1C(=O)CCCCC(=O)OCC(=O)c1ccc(Br)cc1 do in these assays?
TEAD-YAP inh: inactive; GPR151 activ: inactive; FBW7 activator: inactive; MITF primary: 114.5; MITF inh conf: 112.3; AS interf ctr: 92.9

Results for CC(C)N1CCc2c(sc(NC(=O)C3CC3)c2C(N)=O)C1 ?
TEAD-YAP inh: inactive; GPR151 activ: inactive; FBW7 activator: inactive; MITF primary: inactive

Results for NS(=O)(=O)c1ccc(NS(=O)(=O)c2ccc(O)c(C(=O)O)c2)cc1 ?
TEAD-YAP inh: inactive; GPR151 activ: inactive; FBW7 activator: inactive; MITF primary: inactive

Results for N#Cc1ccsc1NC(=O)c1cccc(Cl)c1Cl ?
TEAD-YAP inh: inactive; GPR151 activ: inactive; FBW7 activator: inactive; MITF primary: inactive

Results for Cc1ccc(C(C)(C)C)c(OCCOCCN(C)C)c1 ?
TEAD-YAP inh: inactive; GPR151 activ: inactive; FBW7 activator: inactive; MITF primary: 68; MITF inh conf: inactive; AS interf ctr: inactive
